Test results: PubChem BioAssay

Experiment: binders of probe aHhip on microarray, primary screen, stem cell growth factor project, biochemical, small-molecule microarray, fluorescence 635/667 (AID 1087);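 note: score merges spot fluorescence at 667nm with spot signal to noise ratio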
Details: higher = more signal

Compound | composite z-score
C[C@@]1([C@@H](NS(=O)(=O)c2cccc3cccnc23)c2ccc(-c3ccccc3)cc2)C[C@H]1C1CCCCC1 | 0.0446
O=C1O[C@H](c2ccccc2)[C@H](c2ccccc2)N2[C@H]1[C@@H](C(=O)N1CCN(c3ncccn3)CC1)[C@]1(C(=O)Nc3ccc(C#CC4(O)CCCCCC4)cc31)[C@H]2c1ccc(O)cc1 | -0.0645
C=CCC(OC(C)=O)[C@@H]1[C@@H](N(Cc2ccc(-c3ccccc3)cc2)C(=O)Cc2ccc(OC)cc2)c2cc(OCCCO)ccc2N1C(=O)c1ccc2ccccc2c1 (stereo not given in full) | -0.283
O=C(NC1CC1)[C@@H]1c2ccccc2C(=O)N(C2CCCCC2)[C@H]1c1ccc(CO)cc1 | -0.228
COC(=O)[C@@]1(Cc2ccccc2)[C@H]2c3cc(C(=O)N(C)C)n(Cc4nc5ccccc5[nH]4)c3C[C@H]2CN1C(=O)c1ccccc1 | -0.315
C=CCOC(=O)[C@@H]1[C@H]2C(=O)O[C@H](c3ccccc3)[C@H](c3ccccc3)N2[C@H](c2ccc(OCCOC(=O)[C@@H]3C[C@@H]4C(=O)N[C@@H](CC(C)C)C(=O)N4[C@@H]3c3ccc(O)cc3)cc2)[C@@]12C(=O)Nc1ccc(I)cc12 | 0.383
COCCOC(=O)N1C(=O)[C@@]2(c3cc(C#CCNC(N)=O)ccc31)[C@H](C(N)=O)[C@H]1C(=O)O[C@H](c3ccccc3)[C@H](c3ccccc3)N1[C@@H]2c1ccc(O)cc1 | -0.287
C=CCNC(=O)[C@H]1[C@@H]2C(=O)O[C@@H](c3ccccc3)[C@@H](c3ccccc3)N2[C@@H](c2ccc(OCCO)cc2)[C@]12C(=O)Nc1ccc(C#Cc3ccc(OC)cc3)cc12 | 0.289
CN1C(=O)C2C=CC(C(O)c3ccc(I)cc3)N(N(c3ccccc3)c3ccccc3)C2C1=O (stereo not given) | -0.176
Cc1ccc(S[C@]2(C(=O)NCc3ccccc3)CC(=O)N(Cc3ccccc3Cl)[C@@H]2c2ccc(CO)cc2)cc1 | -0.353
C[C@]1(C(=O)O)c2ccccc2C(=O)N(Cc2cc(C(F)(F)F)cc(C(F)(F)F)c2)[C@H]1c1ccc(CO)cc1 | -0.236
COC(=O)C(CC#Cc1ccc2c(c1)[C@]1(C(=O)N2)[C@H](C(N)=O)[C@H]2C(=O)O[C@H](c3ccccc3)[C@H](c3ccccc3)N2[C@@H]1c1ccccc1OCCO)C(=O)OC | -0.0994
COC(=O)[C@@]1(Cc2ccc(F)cc2)[C@H]2c3cc(C(=O)N(C)C)n(Cc4ccc(C(F)(F)F)nc4)c3C[C@H]2CN1C(=O)c1ccccc1 | 0.264
CCN1C(=O)C2CC(=O)C3C(CN(S(=O)(=O)c4ccc(C)cc4)C3c3ccc(C)cc3)C2C1=O (stereo not given) | 0.0053
C=C[C@H](OC)[C@@H](O)c1ccc(OC)c(O)c1 | 0.107
CCCCCN1CC=CC23O[C@@H]4/C=C\CCCOC(=O)C4[C@H]2C(=O)N(CCCCCO)[C@@H]3C1=O (stereo not given in full) | -0.164
CC(C)C[C@H]1NC(=O)CNC(=O)[C@@]23C(=O)N[C@@H](Cc4ccccc4)C2[C@H](C)[C@@]2(C)O[C@H]2C3/C=C/C/C=C\CNC1=O (stereo not given in full) | -0.0121
C=CCNC(=O)[C@@H]1[C@H]2C(=O)O[C@H](c3ccccc3)[C@H](c3ccccc3)N2[C@H](c2ccc(OCCO)cc2)[C@@]12C(=O)Nc1ccc(C#CCNC(N)=O)cc12 | -0.191

Compound | composite z-score
CC(C)[Si](C#Cc1ccccc1)(O[C@H](c1ccccc1)c1cn(Cc2ccccc2)nn1)C(C)C | 0.107
C=C(C(=O)CC[C@@H](OC(=O)c1cccnc1)c1cccc(OCCO)c1)C(C)C | -0.236
CCCCN1CC=CC23O[C@@H]4/C=C\CCC(C)OC(=O)C4[C@H]2C(=O)N(CCO)[C@@H]3C1=O (stereo not given in full) | -0.3
O=C/C=C/c1ccc(-c2ccccc2)cc1 | 0.21
COc1cc(CO)cc(I)c1O[C@H]1C=C(C(=O)NCCO)C[C@@H](N(CCN2CCOCC2)C(=O)C2CCCO2)[C@@H]1O (stereo not given in full) | -0.0383
CC(C)C[C@@H]1NC(=O)[C@H]2C[C@@H](C(=O)O)[C@@H](c3cccc(OCCO)c3)N2C1=O | 0.129
COc1cc(Cc2cc3c(c(CCc4ccccc4)n2)[Si](C(C)C)(C(C)C)O[C@H]3c2ccccc2)cc(OC)c1OC | -0.0102
C=CCNC(=O)[C@@H]1[C@H]2C(=O)O[C@H](c3ccccc3)[C@H](c3ccccc3)N2[C@H](c2ccc(O)cc2)[C@@]12C(=O)Nc1ccc(C#CC3=CCCCC3)cc12 | -0.426
Cc1cccc([C@H]2C[C@H]3C(Br)=C[C@@]2(CO)C(=O)[C@]32CO2)c1 | -0.0994
COCCOC(=O)N1C(=O)[C@@]2(c3cc(C#CCCO)ccc31)[C@H](C(=O)N1CCN(c3ncccn3)CC1)[C@H]1C(=O)O[C@H](c3ccccc3)[C@H](c3ccccc3)N1[C@@H]2c1ccc(OCCO)cc1 | -0.171
COC(=O)[C@H](Cc1ccccc1)N1CC(C)(OC)O[C@@H](Cc2ccccc2)[C@H]1/C=C/C1CC1 (stereo not given in full) | -0.331
CCOC(=O)C1=CCC(c2ccncc2)N(S(=O)(=O)c2ccc(C)cc2)C1 (stereo not given) | -0.0735
COC(=O)[C@@]1(Cc2ccc(F)cc2)[C@H]2c3cc(C(=O)N4CCCC4)n(Cc4ccc(C(F)(F)F)nc4)c3C[C@H]2CN1C(=O)c1ccccc1 | -0.0799
COCCOC(=O)N1C(=O)[C@@]2(c3cc(C#CCNC(N)=O)ccc31)[C@H](c1ccccc1OCCO)N1[C@H](c3ccccc3)[C@H](c3ccccc3)OC(=O)[C@H]1[C@@H]2C(=O)N1CCCCCCC1 | 1
CCCCC(=C=CC[C@@H](O)c1ccccc1OCCO)C[C@@H](O)c1ccccn1 | -0.0645
O=C(NCC(F)(F)F)[C@@H]1c2ccccc2C(=O)N(Cc2cc(C(F)(F)F)cc(C(F)(F)F)c2)[C@H]1c1ccc(CO)cc1 | -0.0296
CC(CO)N1C(=O)[C@@H]2[C@H]3C(=O)OCC=C[C@H]3OC23C=CCN(c2ccc4ccccc4c2)C(=O)[C@@H]13 (stereo not given in full) | -0.0994
